Results: PubChem BioAssay (NCI)
Compounds without any hit were thinned out: in the full panel of roughly 79,000, 15% have a hit. The source made the active and inactive calls. Cut-off read from the data, not from the text of the source: active = growth inhibition above about 70%; inactive = the rest.

Experiment: NCI Yeast Anticancer Drug Screen. Data for the bub3 strain (AID 167)
Settings: S. cerevisiae bub3 mutant strain, at 50.0 µM, active compounds read high
How it was run: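 Part of a panel of yeast mutants defective in DNA damage repair or cell cycle regulation. Each strain is grown with compound, and inhibition is calculated relative to solvent-treated cultures.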
With `CCOC(SCC)C(O)C(O)C(O)C(O)CO` (stereo not drawn) the growth inhibition was -7.8% (inactive). For `c1ccc(OCCCCN2CCNCC2)cc1`, the growth inhibition was 8.3% (inactive). In the case of `O=C(O)c1ccccc1C(=O)OCC1CCCc2ccccc21` (stereo not drawn), the growth inhibition is reported as 43.5% (inactive). With `CCOC(=O)c1c(N)n(-c2ccccc2)c(=S)n(-c2ccccc2)c1=O` the growth inhibition was -40.2% (inactive). In the case of `O=C1c2ccccc2C(=O)N1n1c(Cc2ccccc2)n[nH]c1=O`, the growth inhibition is reported as -16.5% (inactive). For `COc1ccc(/C=C2\N=C(c3ccc(Cl)cc3)OC2=O)cc1Br`, the growth inhibition was 12.8% (inactive). In the case of `c1ccc(CCCC2Sc3cccc4cccc(c34)S2)cc1`, the growth inhibition is reported as -16% (inactive). In the case of `NCCSC(O)(C(F)(F)F)C(F)(F)F`, the growth inhibition is reported as 1.2% (inactive). In the case of `Nc1ccc([N+](=O)[O-])cc1F`, the growth inhibition is reported as 3.95% (inactive). For `CC(=O)N1CN2C(=O)CCC2c2cc(C)ccc21` (stereo not drawn), the growth inhibition was 0.95% (inactive). In the case of `CCCNCCCCC(C)Nc1cc(OC)cc2cccnc12` (stereo not drawn), the growth inhibition is reported as 8.2% (inactive). In the case of `COC(=O)Nn1cc(C(C(C)=O)C(C)=O)c(C(C)=O)c1C`, the growth inhibition is reported as -0.05% (inactive). In the case of `CC(C)C(N)C(=O)NC(C(=O)O)C(C)C` (stereo not drawn), the growth inhibition is reported as -0.6% (inactive). For `O=C(O)c1ncn2c(=O)n(CCCl)nnc12`, the growth inhibition was -0.55% (inactive). For `CCCCc1c2c([n+]([O-])c3c1CCCC3)CCCC2`, the growth inhibition was 17.2% (inactive). With `O=C(c1ccc(Cl)cc1Cl)C(CS(=O)(=O)O)CS(=O)(=O)O` the growth inhibition was -5.6% (inactive). In the case of `C=C1CC[C@H]2C(C)=CC[C@H]3C(=C)C(=O)O[C@@H]3[C@@H]12`, the growth inhibition is reported as -15.4% (inactive). With `Nc1cc(C(=O)c2ccccc2C(=O)O)ccc1Cl` the growth inhibition was -28.8% (inactive).
